Assay [1] is described as follows: Cell Viability - BJ (AID 421).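 Note: potency is the fitted concentration of half-maximal effect; cells exposed to compound for 40 hours at 37 °C before readout.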 The following applies: BJ fibroblast viability, qHTS. Put shortly:
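Luminescent ATP signal (CellTiter-Glo, 20 min at room temperature) served as the read-out of viable BJ cells after 40 hours of compound treatment. Responses were scaled between DMSO and 100 uM tamoxifen, and AC50 values were obtained by Hill modeling.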
Background: In qHTS, concentration-response curves come from the screen itself.

Assay [2] in a line: Cell Viability - Jurkat (AID 426;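 active = dose-dependent loss of cell ATP signal giving a full or clear fitted curve, ranked by lower potency value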;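 note: potency is the fitted concentration of half-maximal effect; cells exposed to compound for 40 hours at 37 °C before ATP read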). The following applies: qHTS. Put shortly: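 Cytotoxicity was scored as loss of cellular ATP, measured by luciferase-based luminescence, in Jurkat clone E6-1 cells after 40 h compound treatment; tamoxifen and doxorubicin served as positive controls.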
Assay [3] in a line: Cell Viability - Hek293 (AID 427;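 active = compounds whose dose-response curve shows a full or clear partial loss of cell viability, called from curve shape rather than a numeric limit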;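 note: potency is the fitted concentration of half-maximal effect; cells exposed to compound for 40 hours at 37 °C before reading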). The note with it: qHTS. In short, it runs like this:
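Luminescent ATP read-out (CellTiter-Glo, 20 min RT) after 40 hr compound exposure at 37 °C in complete medium. Signal normalized to DMSO (basal) and 100 uM tamoxifen (100% inhibition); concentration-response fitted with the standard Hill equation to give AC50.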

A short description of assay [4]: Cell Viability - HepG2 (AID 433). Note: potency is the fitted concentration of half-maximal effect. The following applies: qHTS. Put shortly:
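Read-out is luciferase-based quantitation of cellular ATP as a measure of viable HepG2 cells after 40 h treatment at 37 °C. Signal decrease is scaled between DMSO-only and 100 uM tamoxifen controls, with AC50 fitted by the Hill equation.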

A short description of assay [5]: Cell Viability - MRC5 (AID 434).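 Note: potency is the fitted concentration of half-maximal effect; cells exposed to compound for 40 hours at 37 °C; potency reflects cytotoxicity seen as loss of intracellular ATP.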 The following applies: MRC5 lung fibroblast viability, qHTS. In short, it runs like this:
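AC50 values come from Hill-equation fits of intracellular ATP loss, measured by CellTiter-Glo luminescence. Normal lung fibroblasts (MRC5) had 40 hr compound treatment at 37 C, normalized between DMSO and 100 uM tamoxifen.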

A short description of assay [6]: Cell Viability - SK-N-SH (AID 435).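 Note: potency is the fitted concentration of half-maximal effect; compound exposure lasted 40 h at 37 °C.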 The note with it: SK-N-SH neuroblastoma cell viability qHTS. In short, it runs like this:
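Luminescent ATP signal served as the viability read-out after 40 hours of compound treatment of human neuroblastoma SK-N-SH cells. Concentration-response data, scaled between DMSO and 100 uM tamoxifen, gave AC50 values by standard Hill modeling.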

Assay [7] has as its target Mitogen-activated protein kinase 10 (Mus musculus) (UniProt Q61831). The assay is described as follows: JNK3 AlphaScreen Assay (AID 530; active = well fitted curve in either direction with a large enough effect, not every such curve was filed as active;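 note: kinase came from lysate of stimulated human HepG2 cells; signal reports phosphorylation of biotinylated GST-cJun 1-79 at Ser73 with 10 µM ATP; % is set by controls: 0 for no effect and ±100 for the full control effect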). The following applies: JNK3 lysate, c-Jun phosphorylation; series mostly up to 57.1 µM. Put shortly: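 Kinase buffer: 20 mM Tris-HCl pH 7.6, 10 mM MgCl2, 1 mM DTT, 0.1 mM Na3VO4, 0.01% Tween-20; ATP 10 uM. Substrate biotin-GST-cJun(1-79), enzyme from activated HepG2 lysates. Detection by Ser73 phospho-antibody AlphaScreen.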
(In general: Bead proximity is the source of the signal in Alpha formats.)

The nature of assay [8]: Cell Viability - N2a (AID 540; active = well fitted curve in the direction sought with a large enough effect; an effect the other way counts as inactive or inconclusive;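 note: cells exposed to compound for 40 h at 37 °C; plate controls were DMSO alone for no effect and tamoxifen control for full effect; nearly all actives have a fitted effect of over 45% in size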). The note with it: N2a mouse neuroblastoma cell viability; activity change, negative = cytotoxicity: at 92.2 µM (top of the series). In short, it runs like this: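 In this qHTS cytotoxicity screen, ATP-dependent luciferase luminescence reports viable N2a cells after a 40 hr compound exposure in complete culture medium. Potencies are AC50 values from standard Hill equation fits.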

Assay [9] is described as follows: Cell Viability - NIH 3T3 (AID 541; active = well fitted curve in the direction sought with a large enough effect; an effect the other way counts as inactive or inconclusive;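 note: plate controls were DMSO alone for no effect and tamoxifen positive control for full effect; nearly all actives have a fitted effect of over 25% in size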). The following applies: NIH 3T3 cell viability, qHTS; activity change, negative = cytotoxicity: at 92.2 µM (top of the series). In short, it runs like this: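 In this cytotoxicity screen, acute toxicity is scored as an ATP drop measured by CellTiter-Glo in NIH 3T3 fibroblasts following a 40 hr, 37 °C incubation with compound.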

A short description of assay [10]: Cell Viability - HUV-EC-C (AID 542; active = well fitted curve in the direction sought with a large enough effect; an effect the other way counts as inactive or inconclusive; note: % is set by controls: 0 for no effect and ±100 for the full control effect; nearly all actives have a fitted effect of over 35% in size). The following applies: HUV-EC-C endothelial cell viability, qHTS; series mostly up to 92.2 µM. Put shortly: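 Concentration-dependent ATP loss in HUV-EC-C cells is the measure. Exposure lasts 40 hr at 37 °C; luminescence follows CellTiter-Glo addition, and Hill fits give AC50.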

Structures are written as SMILES. Inconclusive results are not listed. Unmarked numbers belong to inactive results. Calls of active or inactive are those of the source. Unless noted, calls come from the whole dose curve. Some results are limits rather than exact numbers.

Consider `COc1cccc(N)c1`, for which the Potency in [1], in assay [2], in [3], in assay [4], in [5] and in assay [6] was > 92 µM each time. Besides, in assay [7], the molecule was called inactive. Moreover, in assay [8], the activity change, negative = cytotoxicity is -15.1%. Moreover, the Potency result in assay [9] and in assay [10] was “inactive” each time.
For `C/C(C=O)=C/c1ccccc1`, the Potency in assay [1], in assay [2], in assay [3], in [4], in assay [5] and in assay [6] was > 92 µM each time. The molecule was classed as inactive in [7]. The activity change, negative = cytotoxicity in assay [8] was -1.48%. Also, the Potency result in assay [9] and in assay [10] was “inactive” throughout.
`CC1CCCO1` (stereo not given): the Potency in assay [1], in assay [2], in [3], in [4], in assay [5] and in assay [6] was > 92 µM throughout. In addition, the call in assay [7] was inactive. In assay [8], the activity change, negative = cytotoxicity is -13.8%. The Potency result in assay [9] and in assay [10] was “inactive” each time.
In the case of `CC#N`, the Potency in assay [1], in assay [2], in assay [3], in assay [4], in assay [5] and in assay [6] was > 92 µM each time. Further, in [7], the molecule was called inactive. In addition, the activity change, negative = cytotoxicity in [8] was 0.749%. Also, the Potency result in [9] and in assay [10] was “inactive” throughout.
As for `NC(=O)c1cccc([N+](=O)[O-])c1`, the Potency in assay [1], in [2], in [3], in assay [4], in assay [5] and in [6] was > 92 µM throughout. For the same molecule, the call in assay [7] was inactive. Moreover, in assay [8], the activity change, negative = cytotoxicity is -1.6%. Also, the Potency result in assay [9] and in [10] was “inactive” in each case.
For the molecule `CC(C)N=C=NC(C)C`, the Potency in [1], in assay [2], in assay [3], in assay [4], in assay [5] and in [6] was > 92 µM each time. Further, the molecule was classed as inactive in [7]. Besides, in assay [8], the activity change, negative = cytotoxicity was -6.55%. The Potency entry in assay [9] and in assay [10] was “inactive” throughout.
As to `Cc1cccc(C(=O)O)c1[N+](=O)[O-]`, the Potency in assay [1], in assay [2], in [3], in assay [4], in assay [5] and in [6] was > 92 µM in each case. Besides, the molecule was called inactive in assay [7]. Also, the activity change, negative = cytotoxicity in assay [8] was 8.99%. The Potency entry in [9] and in [10] was “inactive” each time.
`Cc1ccc(Br)cc1`: the Potency in assay [1], in assay [2], in assay [3], in assay [4], in assay [5] and in assay [6] was > 92 µM in each case. In addition, the call in assay [7] was inactive. Besides, the activity change, negative = cytotoxicity in assay [8] was 6.22%. In addition, the Potency result in assay [9] and in assay [10] was “inactive” each time.
On to `CC(C)c1ccccc1`, for which the Potency in [1], in assay [2], in assay [3], in assay [4], in [5] and in assay [6] was > 92 µM in each case. Besides, the outcome in [7] was inactive. The activity change, negative = cytotoxicity in assay [8] is -8.99%. The Potency entry in assay [9] and in assay [10] was “inactive” each time.
In the case of `CC(C)(c1cc(Br)c(OCC(Br)CBr)c(Br)c1)c1cc(Br)c(OCC(Br)CBr)c(Br)c1` (stereo not given), the Potency in assay [1] is > 92 µM; in [2] it was 46.9 µM (active); in assay [3], > 92 µM; in [4] it was > 92 µM; in assay [5], > 92 µM; in [6] it was > 92 µM. Moreover, the outcome in [7] was inactive. For the same molecule, in assay [8], the activity change, negative = cytotoxicity was 5.75%. Also, the Potency result in assay [9] and in assay [10] was “inactive” throughout.
Turning to `CC/C=C1/OC(=O)c2ccccc21`, the Potency in [1], in assay [2], in assay [3], in assay [4], in assay [5] and in [6] was > 92 µM throughout. Moreover, the outcome in assay [7] was inactive. Besides, the activity change, negative = cytotoxicity in [8] was 3.1%. In addition, the Potency result in assay [9] and in assay [10] was “inactive” in each case.
On to `C=CCn1c(=O)n(CC=C)c(=O)n(CC=C)c1=O`, for which the Potency in assay [1], in assay [2], in assay [3], in assay [4], in assay [5] and in assay [6] was > 92 µM each time. For the same molecule, the molecule was called inactive in assay [7]. Further, the activity change, negative = cytotoxicity in [8] is 0.0467%. Also, the Potency result in [9] and in assay [10] was “inactive” throughout.
Take `CC(C)=CCl`: the Potency in [1], in [2], in assay [3], in assay [4], in assay [5] and in assay [6] was > 92 µM throughout. Also, in [7], the molecule was called inactive. In assay [8], the activity change, negative = cytotoxicity is 1.02%. In addition, the Potency result in [9] and in [10] was “inactive” each time.

Values taken from PubChem BioAssay (NCATS).
